SKOV3 invasion = ovarian cancer metastasis inhibition, 3D TME model; SKOV3ip1-GFP adhesion/invasion on 3D omental model, fluorescence; Potency, µM (highest dose often 45.8 µM), for the others: at the top dose activity change, negative = inhibition, usual class: inhibitors; 46,000 compounds, 0.1% hits;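 further: potency means the concentration at half of the fitted maximal effect; plate controls were DMSO wells for no effect and tomatine positive control wells for full effect; nearly all actives have a fitted effect of over 65% in size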
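A 3D layer of primary human omental fibroblasts, mesothelial cells, fibronectin and collagen I, grown 48 hr, received SKOV3ip1-GFP cells in serum-free medium plus compounds at 0.36-46 umol/L. After 2 hr RT and 16 hr 37 C, fixed adherent GFP cells were counted; normalized to DMSO and tomatine.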
HTT-AS promoter = activators of huntingtin-antisense promoter activity; HEK293 HTT-AS promoter firefly luciferase reporter, 24 h; response scale: percent change from vehicle, -100% = no light; Potency, µM (doses to about 57.5 µM), for inactives: top-dose activity change, positive = activation, actives largely listed as activators; 48,000 compounds, 0.24% hits; AID 1508624; further: potency means the concentration at half of the fitted maximal effect; nearly all actives have a fitted effect of over 55% in size
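Firefly luciferase signal from promoter-reporter HEK293 cells was scaled between vehicle (0%) and zero RLU (-100%). Compounds were tested at final concentrations of up to 57.5 uM over 24 h at 37 degrees C. PTC124 at 50 uM final served as control inhibitor.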
NTMT1 inhibitor = blocks human N-terminal methyltransferase 1 activity. NTMT1 MTase-Glo SAH luminescence, purified enzyme. Potency, µM (top dose mostly 114 µM), for inactives: at the top dose activity change, negative = inhibition, actives largely listed as inhibitors. Q9BV86. 59,000 compounds, 2.5% hits;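 further: potency means the concentration at half of the fitted maximal effect; plate controls were DMSO vehicle for no effect and no enzyme for full effect; nearly all actives have a fitted effect of over 65% in size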
Target sequence (Q9BV86 whole entry, looked up): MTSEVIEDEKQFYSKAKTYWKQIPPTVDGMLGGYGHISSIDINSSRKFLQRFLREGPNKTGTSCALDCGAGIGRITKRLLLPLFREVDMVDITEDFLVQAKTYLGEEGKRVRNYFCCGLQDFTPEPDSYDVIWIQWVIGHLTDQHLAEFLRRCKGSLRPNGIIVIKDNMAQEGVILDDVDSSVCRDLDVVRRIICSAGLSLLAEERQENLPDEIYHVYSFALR
HTT prom inh = HTT promoter inhibition; HEK293 HTT promoter firefly luciferase reporter, 24 h; 48,000 compounds, 0.93% hits; Potency, µM (highest dose often 57.5 µM), for inactives: at the highest dose activity change, negative = inhibition, actives largely listed as inhibitors; further: potency means the concentration at half of the fitted maximal effect; nearly all actives have a fitted effect of over 50% in size
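Firefly luciferase readout (Dual-Glo, 10 min RT) after 24 h, 37 °C compound exposure (final up to 57.5 uM) of HEK293 reporter cells cultured 24 h beforehand; PTC124 at 50 uM final as control inhibitor; activity scaled vehicle 0%, zero RLU -100%.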
GPR32 ag = agonists of human resolvin D1 receptor DRV1 (GPR32); CHO-K1 GPR32 beta-arrestin PathHunter luminescence, 90 min; zero percent set by DMSO-only wells; activation, % at 76.9 µM; 48,000 compounds, 2.5% hits; AID 1346428;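 active means activation of at least 60% and not above a set upper limit, about 1 call in 100 departs from these limits; inconclusive means activation of 40% to 60%, or above that upper limit; inactive means activation under 40%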; further: 0% is about no effect
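CHO-K1 cells stably expressing ProLink-tagged GPR32 and Enzyme Activator-tagged beta-arrestin were seeded at 2,500 cells/well overnight, exposed to compounds for 90 min at 37 °C, then read by beta-Gal complementation chemiluminescence after 1 h detection reagent.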
DYRK1A inh-1 = blocks recombinant human DYRK1A kinase activity | 100 compounds, 80% hits | AID 2705 | recombinant DYRK1A, Kinase-Glo ATP depletion luminescence | shares compounds with NTMT1 inhibitor | Potency, µM (series often up to 76.9 µM), without a hit: top-dose activity change, negative = inhibition, actives largely listed as inhibitors
CLK4 inh-1 = confirmation of human CLK4 kinase inhibitors, SAR round 2; shares compounds with NTMT1 inhibitor; recombinant Clk4, Kinase-Glo ATP luminescence, 4.5 h; Potency, µM (doses to about 76.9 µM), without a hit: top-dose activity, negative = inhibition, usual class: inhibitors; 90 compounds, 90% hits; AID 493204
Target sequence (Q9HAZ1 whole entry, looked up): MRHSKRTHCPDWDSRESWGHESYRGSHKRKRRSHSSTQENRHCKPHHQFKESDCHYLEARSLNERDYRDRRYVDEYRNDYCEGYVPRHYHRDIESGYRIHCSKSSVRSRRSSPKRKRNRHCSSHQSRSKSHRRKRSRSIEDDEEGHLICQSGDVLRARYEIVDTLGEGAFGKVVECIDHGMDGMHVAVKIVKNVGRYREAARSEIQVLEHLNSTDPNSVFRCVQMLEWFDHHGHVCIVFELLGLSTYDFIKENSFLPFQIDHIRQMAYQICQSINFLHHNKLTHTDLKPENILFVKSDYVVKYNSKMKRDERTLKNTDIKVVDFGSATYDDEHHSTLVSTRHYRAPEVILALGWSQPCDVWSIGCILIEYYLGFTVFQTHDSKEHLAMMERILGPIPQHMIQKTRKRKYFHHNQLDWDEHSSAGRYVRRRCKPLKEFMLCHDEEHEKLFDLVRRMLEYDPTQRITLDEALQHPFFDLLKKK
CLK4 inh-2 = blocks human CLK4 kinase in radiometric assay | shares compounds with NTMT1 inhibitor | Reaction Biology kinase assay, 10 uM ATP | Potency, µM, actives largely listed as inhibitors | 65 compounds, 100% hits | AID 504421; calls by dose curve
DYRK1A inh-2 = DYRK1A kinase inhibition | Potency, µM, actives largely listed as inhibitors | shares compounds with NTMT1 inhibitor | 65 compounds, 90% hits | Reaction Biology kinase assay, 10 uM ATP;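 active means compounds that showed inhibition of Dyrk1a and received a fitted potency; inactive means compounds that showed no inhibition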
CLK2 RBC = blocks human CLK2 kinase in radiometric assay. shares compounds with NTMT1 inhibitor. Reaction Biology kinase assay, 10 uM ATP. Potency, µM, most hits filed as inhibitors. 65 compounds, 90% hits. AID 504427;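 active means compound that inhibits Clk2 kinase in the dose series, with an IC50 potency reported; inactive means no inhibition seen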
CLK3 RBC = blocks human CLK3 kinase activity; recombinant CLK3 kinase assay, 10 uM ATP; Potency, µM, actives largely listed as inhibitors; shares compounds with NTMT1 inhibitor; AID 504428; 65 compounds, 40% hits;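 active means compounds that inhibited Clk3 enough in the ten-dose series to give a half-maximal potency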
DYRK1B inh = inhibitors of human Dyrk1b kinase; shares compounds with NTMT1 inhibitor; Recombinant Dyrk1b kinase assay, 10 uM ATP; Potency, µM, most hits filed as inhibitors; 65 compounds, 80% hits; AID 504429;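 active means compounds whose dose response shows an inhibitor phenotype against the kinase Dyrk1b; inactive means compounds showing no inhibitor phenotype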
CLK1 inh = CLK1 kinase inhibition; shares compounds with NTMT1 inhibitor; Potency, µM, usual class: inhibitors; recombinant Clk1 kinase assay, 10 uM ATP; 65 compounds, 90% hits;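 active means compounds that block the splicing kinase Clk1 enough to give a fitted half-inhibition concentration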
Sfp qHTS opt = Sfp PPTase inhibition, chemistry optimization | shares compounds with NTMT1 inhibitor | purified Sfp PPTase enzyme activity, qHTS | Potency, µM (doses to about 114 µM), for the others: at the highest dose activity change, negative = inhibition, most hits filed as inhibitors | 230 compounds, 78% hits | AID 540350
HM489 growth = B. subtilis HM489 growth inhibition | shares compounds with NTMT1 inhibitor | B. subtilis HM489 (acpS-) growth, BacTiter-Glo, 5 h | Potency, µM (series often up to 114 µM), without a hit: at the top dose activity change, negative = inhibition, usual class: inhibitors | 220 compounds, 50% hits | AID 540353
Sfp gel opt = inhibits B. subtilis Sfp PPTase in gel assay | shares compounds with NTMT1 inhibitor | purified Sfp PPTase, gel-based product detection | Potency, µM (doses to about 250 µM), for the others: top-dose activity change, negative = inhibition, most hits filed as inhibitors | 220 compounds, 54% hits
Sfp SAR2 = inhibitors of Bacillus subtilis Sfp PPTase, SAR round 2; shares compounds with NTMT1 inhibitor; purified Sfp enzyme, PPTase activity, qHTS; Potency, µM (top dose mostly 57.1 µM), for the others: top-dose activity change, negative = inhibition, hits mostly inhibitors; 230 compounds, 87% hits; AID 602370
HSD17B4 inh = inhibits human HSD17B4, off-target for HPGD inhibitors | 230 compounds, 10% hits | shares compounds with NTMT1 inhibitor | Potency, µM (highest dose often 57.1 µM), for inactives: at the top dose activity change, negative = inhibition, usual class: inhibitors | purified HSD17B4, estradiol/NAD+, NADH fluorescence
ALDH1A1 counter = counter-screen for HPGD inhibitors: human ALDH1A1 inhibition. shares compounds with NTMT1 inhibitor. Potency, µM (doses to about 57.1 µM), for inactives: at the top dose activity change, negative = inhibition, actives largely listed as inhibitors. recombinant ALDH1A1, NADH fluorescence, propionaldehyde/NAD+. AID 743195. 230 compounds, 93% hits
NNMT inh = blocks human NNMT methyltransferase; AID 1645878; shares compounds with NTMT1 inhibitor; Potency, µM (top dose mostly 57.1 µM), for the others: at the top dose activity, negative = inhibition, actives largely listed as inhibitors; NNMT MTase-Glo luminescence, SAH detection; 120 compounds, 10% hits
Starred values were filed as active, the others as inactive; i = inactive; ? = inconclusive; . = not tested or not shown; ! = repeats disagree; [ ] = dose if it differs, or a comment. Shown are actives, neighbours in structure and some others; about 4.5% of the full set was active somewhere. Unless noted, the call rests on the fitted dose curve; in most records, active means well fitted curve in the direction sought with a large enough effect; inconclusive means small, poorly fitted or top-dose-only effect, or another doubt; inactive means no such curve, though single readings can be large; an effect the other way counts as inactive or inconclusive.

SMILES | SKOV3 invasion | HTT-AS promoter | NTMT1 inhibitor | HTT prom inh | GPR32 ag | DYRK1A inh-1 | CLK4 inh-1 | others
CCOC(=O)c1ccc(-c2ccc3ncnc(NCCc4cnc[nH]4)c3c2)o1 | . | . | ? | . | . | 1.6µM* | .
c1csc(CNc2ncnc3ccc(-c4ccoc4)cc23)c1 | . | . | ? | . | . | 1.5µM* | .
Cc1cc(C)cc(N2CC(c3nc(-c4ccccc4C)no3)CC2=O)c1 (stereo not given) | 1% | -13% | 8% | -17% | -1 | . | .
CCOC(=O)c1ccoc1-c1ccc2ncnc(NCc3ccc(C)o3)c2c1 | . | . | ? | . | . | 23µM* | .
COc1ccc(-c2ccc3ncc4c(c3c2)n(-c2ccc(N3CCNCC3)c(C(F)(F)F)c2)c(=O)n4C)cn1 | 9.3µM* | -93% | 16µM*! | ? | . | . | . | NNMT inh=-18%
Cc1cc(CS(=O)(=O)c2ccccc2)cc(OCc2ccc(CN3CCC[C@@H]3CO)cc2)c1 | . | . | 8.9µM*! | . | . | . | . | NNMT inh=-6%
Cn1cc(-c2nc3cnc(N4CCNCC4)nc3n(Cc3ccc(F)cc3)c2=O)c2ccccc21 | . | . | . | . | . | . | ?
c1nc(NCC2CCOC2)c2cc(-c3ccc4c(c3)OCO4)ccc2n1 (stereo not given) | . | . | 25µM* | . | . | 0.092µM* | .
c1nc(NCc2ccoc2)c2cc(-c3ccc4c(c3)OCO4)ccc2n1 | . | . | ? | . | . | 0.092µM* | . | CLK4 inh-2=0.038*;DYRK1A inh-2=0.13µM*;CLK2 RBC=0.88µM*;CLK3 RBC=4.7µM*;DYRK1B inh=0.94µM*;CLK1 inh=0.11µM*
Cc1csc(CNc2ncnc3ccc(-c4ccc(C(=O)O)o4)cc23)n1 | . | . | -2%[57.5 µM] | . | . | . | 0.37µM* | CLK4 inh-2=1*;DYRK1A inh-2=46µM*;CLK2 RBC=9.5µM*;CLK3 RBC=i;DYRK1B inh=13µM*;CLK1 inh=16µM*
CCNC(=O)c1ccc(-c2ccc3ncnc(NCc4nccs4)c3c2)o1 | . | . | ? | . | . | . | 0.52µM* | CLK4 inh-2=0.88*;DYRK1A inh-2=5.1µM*;CLK2 RBC=19µM*;CLK3 RBC=i;DYRK1B inh=5µM*;CLK1 inh=7µM*
c1nc(N2CCC(N3CCCC3)CC2)c2cc(-c3ccc4c(c3)OCO4)ccc2n1 | . | . | ? | . | . | 23µM* | . | CLK4 inh-2=10*;DYRK1A inh-2=i;CLK2 RBC=i;CLK3 RBC=i;DYRK1B inh=i;CLK1 inh=15µM*
CCCN(Cc1cccs1)c1ncnc2ccc(-c3ccc4c(c3)OCO4)cc12 | . | . | ? | . | . | 0.82µM* | .
Cc1ccc(CNc2ncnc3ccc(-c4ccc(C(=O)O)o4)cc23)o1 | . | . | . | . | . | . | 0.073µM* | CLK4 inh-2=0.1*;DYRK1A inh-2=17µM*;CLK2 RBC=1.4µM*;CLK3 RBC=i;DYRK1B inh=4.9µM*;CLK1 inh=1.6µM*
Cc1occc1CNc1ncnc2ccc(-c3ccc4c(c3)OCO4)cc12 | . | . | ? | . | . | 0.092µM* | . | CLK4 inh-2=0.047*;DYRK1A inh-2=0.057µM*;CLK2 RBC=2.7µM*;CLK3 RBC=6.5µM*;DYRK1B inh=0.43µM*;CLK1 inh=0.086µM*
CCn1c(=O)cc(SCC(=O)NCCc2ccc(Cl)cc2)c2ccccc21 | -5% | -17% | -2% | -17% | ? | . | .
CCOc1ccc(NC(=O)CNS(=O)(=O)c2ccc(Br)s2)cc1 | -27% | -41% | 1% | -33% | 42 | . | .
COc1cc(N2CCC(O)CC2)ccc1Nc1nc(Nc2ccccc2S(=O)(=O)C(C)C)c2[nH]cnc2n1 | . | . | 1%[57.5 µM] | . | . | . | . | NNMT inh=?
